Experimental data reported in PubChem BioAssay (NCATS).
Inconclusive results are not listed. Where a call stands in place of a potency, no number is given. Activity calls are given as the source filed them. Unless noted, calls follow the shape of the dose curve; as a rule, active = well fitted curve in the direction sought with a large enough effect; inconclusive = small, poorly fitted or top-dose-only effect, or another doubt; inactive = no such curve, though single readings can be large; an effect the other way counts as inactive or inconclusive.

Tests used:
[1] = target: Mitogen-activated protein kinase 10 (Mus musculus) (UniProt Q61831); experiment: JNK3 AlphaScreen Assay (AID 530; active = well fitted curve in either direction with a large enough effect, not every such curve was filed as active;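 also: kinase came from lysate of stimulated human HepG2 cells; signal reports phosphorylation of biotinylated GST-cJun 1-79 at Ser73 with 10 µM ATP; series mostly up to about 57 µM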)
Procedure, shortened: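 HepG2 lysate (IL-1b/TNFa pre-activated) + biotin-GST-cJun 1-79 + anti-pSer73 cJun; cpd titration, 15 min RT; ATP 10 uM start; Tris pH 7.6, MgCl2, DTT, vanadate; beads in EDTA buffer; AlphaScreen.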

[2] = target: Cytochrome P450 3A4 (Homo sapiens) (UniProt P08684); experiment: qHTS Assay for Inhibitors and Substrates of Cytochrome P450 3A4 (AID 884); also: nearly all actives have a fitted effect of over 50% in size; also: potency is read from the fitted curve at half-maximal effect
Procedure, shortened: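 Luminescent readout of luciferin produced by CYP3A4 (20 nM) dealkylation of Luciferin-PPXE, 25 uM (its KM). NADPH-driven reaction ran 60 min at RT after 10 min compound preincubation; data scaled to 57 uM ketoconazole as 100% inhibition.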

[3] = target: Cytochrome P450 3A4 (Homo sapiens) (UniProt P08684); experiment: qHTS Assay for Activators of Cytochrome P450 3A4 (AID 885); also: nearly all actives have a fitted effect of over 65% in size
Procedure, shortened: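 Human CYP3A4 dealkylates Luciferin-PPXE to luciferin, which luciferase detection converts to light. Substrate was at its KM (25uM), buffer 200mM KPO4, reaction 60 min at RT.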

Sequence of Cytochrome P450 3A4 (Homo sapiens) (P08684 whole entry, looked up): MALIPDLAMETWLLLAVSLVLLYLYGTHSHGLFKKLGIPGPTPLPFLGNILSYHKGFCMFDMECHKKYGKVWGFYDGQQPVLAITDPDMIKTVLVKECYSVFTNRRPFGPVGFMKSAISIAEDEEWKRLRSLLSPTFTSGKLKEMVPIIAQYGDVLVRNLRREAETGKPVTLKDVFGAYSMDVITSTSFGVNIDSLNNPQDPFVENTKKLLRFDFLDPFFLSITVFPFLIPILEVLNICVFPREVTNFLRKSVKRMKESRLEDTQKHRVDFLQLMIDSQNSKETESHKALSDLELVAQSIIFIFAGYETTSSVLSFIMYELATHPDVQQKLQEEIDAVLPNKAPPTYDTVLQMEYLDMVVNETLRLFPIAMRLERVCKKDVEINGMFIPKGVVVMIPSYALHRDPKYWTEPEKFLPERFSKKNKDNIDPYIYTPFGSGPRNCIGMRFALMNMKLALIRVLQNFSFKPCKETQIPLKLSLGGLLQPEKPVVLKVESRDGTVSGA

Row | SMILES | outcome [1] | Potency [2] | Potency [3]
1 | CC1(C(=O)O)C=CCN1C(=O)c1ccccc1 (centres undefined) | inactive | inactive | –
2 | CNC(=O)[C@@]1(C)C=C[C@@H](Cc2ccccc2)N1C(C)=O | inactive | inactive | –
3 | COC(=O)[C@@]1(Cc2ccccc2)C=C[C@@H](C)N1C(C)=O | inactive | inactive | –
4 | COC(=O)c1ccc(C(NC(=O)OCc2ccccc2)/C(=C/[C@@H](C)C(=O)NCc2ccc(C)o2)c2cccnc2)cc1 (some centres undefined) | inactive | 15.8 µM (active) | –
5 | CC(=O)N1[C@H](C)C=C[C@]1(Cc1ccccc1)C(=O)NCc1ccc(C)o1 | inactive | 5.01 µM (active) | inactive
6 | CNC(=O)[C@]1(C)C[C@H]1[C@H](NC(=O)[C@]1(C)C[C@H]1[C@H](NC(=O)[C@]1(C)C[C@H]1[C@H](NC(=O)[C@]1(C)C[C@H]1[C@H](NC(=O)OCc1ccccc1)c1ccccc1)c1ccccc1)c1ccccc1)c1ccccc1 | inactive | 12.6 µM (active) | inactive
7 | COC(=O)c1ccc(C(NC(=O)OCc2ccccc2)/C(=C/[C@@H](C)C(=O)N(C)C)c2cccnc2)cc1 (some centres undefined) | inactive | 5.01 µM (active) | inactive
8 | Cc1nc(NCCO)c2nc(-c3ccccc3)n(CCN(C)C)c2n1 | inactive | inactive | –
9 | CCNC(=O)[C@H](C)/C=C/C(NC(=O)OCc1ccccc1)c1ccc(C(=O)OC)cc1 (some centres undefined) | inactive | 6.31 µM (active) | inactive
10 | CCCn1c(C)nc2c(NCCO)nc(C)nc21 | inactive | inactive | –
11 | CC(=O)N1[C@H](Cc2ccccc2)C=C[C@]1(C)C(=O)O | inactive | inactive | –
12 | CCCCCCN(C(=O)CCCCCN1C(=O)NC(c2ccccc2-c2ccccc2)C(C(=O)OCc2ccccc2)=C1C)C(C(=O)NCCCC)c1ccc(OCC(=O)OC)c(C(=O)OC)c1 (centres undefined) | inactive | 6.31 µM (active) | inactive
13 | CCC[C@@H]1C[C@@]1(CCC)[C@@H](NC(=O)c1ccccc1)c1ccc(C(=O)OC)cc1 | inactive | 6.31 µM (active) | inactive
14 | COC(=O)c1ccc(C(NC(=O)OCc2ccccc2)/C(=C/[C@@H](C)C(=O)NCc2ccccc2)c2cccnc2)cc1 (some centres undefined) | inactive | 3.98 µM (active) | inactive
15 | CC(=O)N1C2(C=CC1(C)C(=O)NCc1cc(F)cc(C(F)(F)F)c1)CCCCC2 (centres undefined) | inactive | 10 µM (active) | inactive
16 | COC(=O)c1ccc(C(/C=C/[C@@H](C)C(=O)NCc2ccccc2)NC(=O)OCc2ccccc2)cc1 (some centres undefined) | inactive | 5.01 µM (active) | inactive
17 | CC(Cc1ccccc1)C(=O)NCc1ccncc1 (centres undefined) | inactive | 2.51 µM (active) | inactive
18 | C[C@]1(C(=O)NCCc2c[nH]c3ccccc23)C=C[C@@H](Cc2ccccc2)N1C(=O)c1ccccc1 | inactive | 1.58 µM (active) | inactive
19 | CNC(=O)[C@]1(C)C[C@H]1[C@H](NC(=O)[C@]1(C)C[C@H]1[C@H](NC(=O)OCc1ccccc1)c1ccccc1)c1ccccc1 | inactive | 15.8 µM (active) | inactive
20 | CCCCNC(=O)C(c1ccc(-c2ccccc2)cc1)N(CCN1CCOCC1)C(=O)CCCCCN1C(=O)NC(c2ccc([N+](=O)[O-])cc2)C(C(=O)OCc2ccccc2)=C1C (centres undefined) | inactive | 2.51 µM (active) | inactive
21 | COC(=O)c1ccc(C(NC(=O)OCc2ccccc2)/C(=C/[C@@H](C)C(=O)NCc2cccnc2)c2cccnc2)cc1 (some centres undefined) | inactive | 1 µM (active) | inactive
22 | COC(=O)c1ccc(C(NC(=O)OCc2ccccc2)/C(F)=C/[C@@H](C)C(=O)NC2CCCCC2)cc1 (some centres undefined) | inactive | 3.98 µM (active) | inactive
23 | COC(=O)c1ccc(C(NC(=O)OCc2ccccc2)/C(I)=C/[C@@H](C)C(=O)Nc2ccccc2)cc1 (some centres undefined) | inactive | 2 µM (active) | inactive
24 | COC(=O)c1ccc(C(NC(=O)OCc2ccccc2)/C(C)=C/[C@@H](C)C(=O)Nc2ccc(OC)cc2)cc1 (some centres undefined) | inactive | 2.51 µM (active) | inactive
25 | CCCCCCN(C(=O)CCCCCN1C(=O)NC(c2ccc3ccccc3c2)C(C(=O)OCc2ccccc2)=C1C)C(C(=O)NCCCC)c1ccc(OCC(=O)OC)c(C(=O)OC)c1 (centres undefined) | inactive | 2.51 µM (active) | inactive
26 | CC(Cc1ccccc1)C(=O)N[C@@H](CO)Cc1ccccc1 (some centres undefined) | inactive | 15.8 µM (active) | inactive
27 | CCCCCCN(C(=O)CCCCCN1C(=O)NC(c2ccc(-c3ccccc3)cc2)C(C(=O)OCc2ccccc2)=C1C)C(C(=O)NCCCC)c1ccc(O)cc1 (centres undefined) | inactive | 10 µM (active) | inactive
